High-throughput results as filed in PubChem BioAssay.
The list is not random: actives were taken first. Their share in the collection is about 3.3%.
Sm TGR block: qHTS Assay for the Inhibitors of Schistosoma Mansoni Peroxiredoxins; Schistosoma mansoni thioredoxin glutathione reductase (TGR), Q962Y6; purified TGR, DTNB reduction, TNB absorbance 405 nm; Potency, µM (top dose mostly 114 µM), most hits filed as inhibitors; 360,000 tested, 3% active; AID 485364, 2010; note: nearly all actives have a fitted effect of over 60% in size
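First, TGR (20 nM dispensed) and NADPH were mixed with compound. Second, a 15 min room-temperature incubation followed. Third, further NADPH and then DTNB were added to start the reaction. Finally, TNB absorbance was monitored kinetically.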
SARS PLP yeast: qHTS of Yeast-based Assay for SARS-CoV PLP; S. cerevisiae expressing SARS-CoV PLpro, growth rescue; Potency, µM (series often up to 32.9 µM), most hits filed as activators; 330,000 tested, 0.19% active; calls by dose curve; note: nearly all actives have a fitted effect of over 55% in size
LmPK inhibitor: qHTS Assay for Inhibitors of Leishmania Mexicana Pyruvate Kinase (LmPK). Potency, µM (top dose mostly 57.5 µM), usual class: inhibitors. purified LmPK, Kinase-Glo ATP luminescence, 1 h. 290,000 tested, 0.37% active. AID 1721, 2009. Q27686
Target sequence (Q27686 whole entry, looked up): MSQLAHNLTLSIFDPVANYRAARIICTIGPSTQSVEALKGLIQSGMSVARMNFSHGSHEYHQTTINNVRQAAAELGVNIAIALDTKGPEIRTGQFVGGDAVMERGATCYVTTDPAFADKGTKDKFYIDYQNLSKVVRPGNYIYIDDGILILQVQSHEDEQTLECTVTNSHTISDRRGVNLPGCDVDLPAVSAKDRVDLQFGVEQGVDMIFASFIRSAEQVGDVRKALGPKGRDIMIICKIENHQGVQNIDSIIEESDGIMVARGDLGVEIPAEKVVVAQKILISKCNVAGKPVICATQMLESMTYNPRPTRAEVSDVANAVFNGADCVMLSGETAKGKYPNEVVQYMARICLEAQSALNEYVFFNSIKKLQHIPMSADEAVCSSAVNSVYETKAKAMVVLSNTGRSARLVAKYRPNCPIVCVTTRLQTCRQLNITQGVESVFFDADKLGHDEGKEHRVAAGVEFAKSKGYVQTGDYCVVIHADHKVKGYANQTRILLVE
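In 50 mM imidazole pH 7.2 with 7 mM MgCl2, LmPK (0.1 nM) turned over PEP (0.5 mM) and ADP (0.1 mM) for 1 h at room temperature. Luciferase read-out of ATP.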
RE007 growth inh: qHTS Assay for Inhibitors of the HIV-1 protein Vpr; S. pombe RE007 Vpr strain, BacTiter-Glo ATP luminescence, 24 h; Potency, µM (series often up to 92.2 µM), actives largely listed as inhibitors; 360,000 tested, 0.21% active; active = well fitted falling curve with a large enough effect; inconclusive = small, poorly fitted or top-dose-only effect; inactive = no such curve, though single readings can be large or run the other way; note: nearly all actives have a fitted effect of over 50% in size
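Fission yeast strain RE007, carrying one chromosomally integrated HIV-1 vpr copy, was seeded at OD 0.01 in PMG+AL medium with 23 nL pinned compound. After 24 h at 30 °C and 99% humidity, viability was read by BacTiter-Glo luminescence.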
NS1 inh: qHTS Assay for Inhibitors of Influenza NS1 Protein Function; Potency, µM (top dose mostly 46.1 µM); 270,000 tested, 0.4% active; AID 2326, 2010; calls by dose curve; note: actives are rising curves; nearly all actives have a fitted effect of over 50% in size
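In this qHTS, NS1 from influenza A is expressed in budding yeast, where it slows growth. Cells are switched from glucose to 2% galactose medium (pH 6.0, -URA), treated with compound, and growth recovery is read at OD600.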
TbPYK inhibitor: qHTS of Trypanosoma Brucei Inhibitors | pyruvate kinase (Trypanosoma brucei), Q57TT1 | TbPYK enzyme, Kinase-Glo Plus ATP luminescence, 45 min | Potency, µM (series often up to 76.8 µM), most hits filed as inhibitors | 410,000 tested, 0.12% active | AID 624173, 2012; note: nearly all actives have a fitted effect of over 50% in size
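Luminescence from Kinase-Glo Plus, added after a 45-minute room-temperature reaction, served as the end-point read-out. The enzyme and substrate were preincubated with compound before ADP (130 uM final) initiated turnover. Concentration-effect curves came from normalized qHTS data.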
Of the large screens only hits and unclear results are named; the others gave an inactive call. Unless noted, calls come from the whole dose curve; as a rule, active = well fitted curve in the direction sought with a large enough effect; inconclusive = small, poorly fitted or top-dose-only effect, or another doubt; inactive = no such curve, though single readings can be large; an effect the other way counts as inactive or inconclusive.

Cc1cnc(CNC(=O)CC2C(=O)NCCN2Cc2ccccc2C(F)(F)F)cn1 (stereo not drawn)	Sm TGR block 11µM
Cc1[nH]n(-c2ccccc2)c(=O)c1C(c1ccccc1[N+](=O)[O-])C(C#N)C#N (stereo not drawn)	Sm TGR block 8.9µM
CN(C)CCCN1C(=O)C(O)=C(C(=O)c2cc3ccccc3o2)C1c1ccccc1 (stereo not drawn)	none
COC(=O)C(C(C)=O)C1=C/C(=N\S(=O)(=O)c2ccc(C)cc2)c2ccccc2C1=O (stereo not drawn)	Sm TGR block 28µM, LmPK inhibitor inconclusive
CCCOc1ccc(N2C(=O)CC(N3CCOCC3)C2=O)cc1 (stereo not drawn)	RE007 growth inh inconclusive
CCOCC(O)CSCc1ccc(Cl)cc1 (stereo not drawn)	Sm TGR block 10µM (no result: SARS PLP yeast, TbPYK inhibitor)
C=CCn1c(N)cc(=O)nc1SCC(=O)N1CCN(c2ccc(F)cc2)CC1	Sm TGR block 28.2µM
Nc1nnnn1/N=C/c1ccc(O)cc1	LmPK inhibitor 16µM
CCOC(=O)COc1nc(-c2ccc(C)cc2)cc(-c2ccco2)c1C#N	none
O=C(NCc1ccco1)c1nn2c(C(F)(F)F)cc(-c3cccs3)nc2c1Br	Sm TGR block 32µM
COc1cccc(C(=O)N/N=C/c2ccc(OC)c(COc3ccccc3C(N)=O)c2)c1	none
CCCCCCCCCCCCCCCC(=O)OC[C@H](O)[C@H]1OC[C@@H](O)[C@@H]1O	none (no result: Sm TGR block, SARS PLP yeast, LmPK inhibitor, RE007 growth inh, NS1 inh)
COc1ccccc1CNC(=O)CSc1ncc(S(=O)(=O)c2ccc(C)c(Cl)c2)c(=O)[nH]1	none (no result: SARS PLP yeast, LmPK inhibitor, RE007 growth inh, NS1 inh)
CCCCn1c(=S)[nH]c2c(=O)n(C)c(=O)n(C)c21	TbPYK inhibitor inconclusive (no result: Sm TGR block, SARS PLP yeast, LmPK inhibitor, NS1 inh)
COc1ccccc1N(CC(=O)Nc1ccc2c(c1)OCO2)S(=O)(=O)c1ccc(C)cc1	none (no result: SARS PLP yeast, LmPK inhibitor, RE007 growth inh, NS1 inh)
COC(=O)c1cc2oc(C)cc2n1CC(=O)Nc1ccc(C)cc1C	none (no result: SARS PLP yeast, LmPK inhibitor, RE007 growth inh, NS1 inh)
CC(=O)c1coc2c1cc(O)c1ccccc12	none
CCOc1ccccc1N(CC(=O)NCCSCc1ccco1)S(=O)(=O)c1ccccc1	Sm TGR block 40µM
Cc1cccc(C(=O)n2c(=S)nc3cc(C)ccn32)c1	LmPK inhibitor 11µM
Cc1ccc2c(CC(=O)N3CCN(c4cccc(Cl)c4)CC3)coc2c1	none (no result: SARS PLP yeast, LmPK inhibitor, RE007 growth inh, NS1 inh)
Cn1c(=O)c2[nH]c(=S)n(Cc3ccccc3)c2n(C)c1=O	TbPYK inhibitor 16µM (no result: Sm TGR block, SARS PLP yeast, LmPK inhibitor, NS1 inh)
N/C(=N\OC(=O)c1ccc(Cl)cc1Cl)c1ccccc1	LmPK inhibitor 11.2µM, TbPYK inhibitor inconclusive
O=C(C1=C(O)C(=O)N(CCN2CCOCC2)C1c1cccc(F)c1)c1cc2ccccc2o1 (stereo not drawn)	Sm TGR block 45µM
CCOc1nc2c(c(-c3cccs3)c1C#N)Cc1ccccc1-2	none
CC(=O)COc1nc2c(c(-c3ccco3)c1C#N)CCc1ccccc1-2	Sm TGR block 44.7µM
CC1(C)CC(=O)C2=C(C1)NC(=S)C(C#N)C21CCCCC1 (stereo not drawn)	TbPYK inhibitor 2.8µM
Nc1nnnn1/N=C/c1cccc(O)c1	none
CCc1ccc(C(=O)c2cn(CC(=O)NCc3ccc(C)cc3)c3nc(C)ccc3c2=O)cc1	none (no result: SARS PLP yeast, LmPK inhibitor, RE007 growth inh, NS1 inh)
Cc1[nH]n(-c2ccccc2)c(=O)c1C(C[N+](=O)[O-])c1ccc(Cl)cc1 (stereo not drawn)	Sm TGR block 1.6µM, RE007 growth inh 28µM
Cc1ccc(CNC(=O)c2cc(Cl)cc(Cl)c2)n1C	Sm TGR block 31.6µM
